Results on seven molecules are retold here after PubChem BioAssay (NCI).

Among the test systems are HCT-15 colon; HT29 colon; SNB-75 CNS; SNB-19 CNS; U251 CNS; PC-3 prostate; SK-MEL-5 melanoma; UACC-62 melanoma; LOX IMVI melanoma; SK-MEL-28 melanoma; SK-MEL-2 melanoma; EKVX NSCLC; SN12C renal; UO-31 renal; TK-10 renal; A498 renal; CCRF-CEM leukemia; MOLT-4 leukemia; CAKI-1 renal; ACHN renal.
Holding throughout (assay): NCI-60 one-dose screen, 48 h (100 = growth as untreated, 0 = no growth, -100 = all killed)
Common to all, as to conditions: 10 µM unless noted

Molecules are shown by their SMILES. This is part of a sample that, as a whole, favours compounds with a hit. Of some 83,000 tested, about 20% had one in any assay.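 Treatment: one concentration, 48 hours, 96-well format. Scoring: percent growth, with anything below 10 considered active.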 Unmarked numbers belong to inactive results. Calls of active or inactive are those of the source.

Turning to `C=C1C(=O)O[C@H]2[C@H]1CC/C(COC(=O)CCCc1c[nH]c3ccccc13)=C\CC[C@@]1(C)O[C@@H]21`, the growth with HCT-15 colon is 7.56% (active); in the assay on HT29 colon, 21.7%; in the assay on SNB-75 CNS it was 76.4%; with SNB-19 CNS it was 71.2%; in the assay with U251 CNS, 56.4%; with PC-3 prostate, 50.7%. For the same molecule, the growth in the assay with SK-MEL-5 melanoma was 71.5%; in the assay with UACC-62 melanoma it was 70.1%; with LOX IMVI melanoma, -3.89% (active); in the assay on SK-MEL-28 melanoma, 92.6%; in the assay with SK-MEL-2 melanoma, 88.4%; in the assay on EKVX NSCLC, 74.3%. Further, the growth was 54.8% with SN12C renal; 58.5% in the assay with UO-31 renal; 94.7% in the assay on TK-10 renal; 103% with A498 renal; 1.43% (active) in the assay with CCRF-CEM leukemia; 3.73% (active) with MOLT-4 leukemia.

For the molecule `CNC(=O)NCC1OC(n2cnc3c(NC(=O)Nc4ccccc4)ncnc32)C(O[Si](C)(C)C(C)(C)C)C1O[Si](C)(C)C(C)(C)C` (stereo not drawn), the growth in the assay on HCT-15 colon was 21.3%; in the assay with HT29 colon, -67.7% (active); with SNB-75 CNS it was 45.8%; with SNB-19 CNS, 76.1%; in the assay with U251 CNS, 17.2%; in the assay on PC-3 prostate, 7.78% (active). Moreover, the growth in the assay with SK-MEL-5 melanoma is 48.2%; with UACC-62 melanoma, 41.9%; in the assay on LOX IMVI melanoma it was 13.3%; in the assay on SK-MEL-28 melanoma, 60%; in the assay on SK-MEL-2 melanoma, 56.7%; in the assay with EKVX NSCLC, 23.4%. Further, the growth in the assay with SN12C renal was -79.3% (active); with UO-31 renal, 48.3%; with TK-10 renal, 34.2%; in the assay with CAKI-1 renal, 59.5%; in the assay with CCRF-CEM leukemia it was 42.6%; with MOLT-4 leukemia, 24.1%.

`COc1cc2nc(Cc3ccc(C)cc3)[nH]c(=O)c2cc1OC`: the growth in the assay on HCT-15 colon was 104%; with HT29 colon, 107%; with SNB-75 CNS, 95.6%; in the assay with SNB-19 CNS, 97.9%; with U251 CNS, 117%; in the assay with PC-3 prostate, 101%. Further, the growth in the assay on SK-MEL-5 melanoma was 109%; in the assay with UACC-62 melanoma, 95.1%; in the assay on LOX IMVI melanoma, 105%; in the assay with SK-MEL-28 melanoma, 96.6%; in the assay with SK-MEL-2 melanoma, 123%; in the assay on EKVX NSCLC, 109%. The growth in the assay with SN12C renal is 99.6%; with UO-31 renal, 97.5%; in the assay on TK-10 renal it was 292%; in the assay on CAKI-1 renal, 129%; in the assay on A498 renal, 90.6%; with CCRF-CEM leukemia it was 1.89% (active). In addition, the growth in the assay on MOLT-4 leukemia is 95%.

Take `O=C(Nc1ccc(Nc2ncccn2)cc1)NC1C=c2ccccc2=CC1` (stereo not drawn): the growth in the assay with HCT-15 colon was 102%; in the assay with HT29 colon it was 103%; with SNB-75 CNS it was 91.8%; with SNB-19 CNS, 103%; in the assay on U251 CNS it was 99%; with PC-3 prostate it was 108%. Moreover, the growth with SK-MEL-5 melanoma is 99.7%; in the assay on UACC-62 melanoma, 92.9%; in the assay on LOX IMVI melanoma, 108%; in the assay with SK-MEL-28 melanoma, 107%; in the assay with SK-MEL-2 melanoma, 102%; in the assay with EKVX NSCLC, 106%. In addition, the growth in the assay with SN12C renal was 92.5%; with UO-31 renal, 80.5%; in the assay with TK-10 renal, 112%; in the assay on ACHN renal, 105%; with A498 renal, 96.9%; with CCRF-CEM leukemia, 90%. Moreover, in the assay on MOLT-4 leukemia, the growth is 87.5%.

Regarding `C#CC(=O)Nc1cccc2c1cc(C)n2-c1nc2c(c(NCc3ccccc3)n1)CCCC2`, the growth was -74.4% (active) in the assay on HCT-15 colon; -58.2% (active) in the assay with HT29 colon; -25.6% (active) in the assay on SNB-75 CNS; -71.9% (active) with SNB-19 CNS; -91.9% (active) in the assay on U251 CNS; -56.5% (active) in the assay on PC-3 prostate. Also, the growth with SK-MEL-5 melanoma was -96.1% (active); in the assay on UACC-62 melanoma it was -73.7% (active); with LOX IMVI melanoma it was -65.8% (active); in the assay on SK-MEL-28 melanoma, -58.4% (active); with SK-MEL-2 melanoma, -74.5% (active); in the assay on EKVX NSCLC, -39.3% (active). In addition, the growth with SN12C renal was -66.2% (active); in the assay on UO-31 renal it was -76% (active); in the assay with TK-10 renal, -98.1% (active); in the assay on CAKI-1 renal it was -43.2% (active); in the assay on CCRF-CEM leukemia, -26.5% (active); in the assay on MOLT-4 leukemia, -33.4% (active).

For `CN1CCN(C(=O)OCc2nc3c(N4CCOCC4)nc(-c4ccccc4)nc3n2C)CC1`, the growth in the assay with HCT-15 colon was -59.9% (active); in the assay on HT29 colon, -29.1% (active); in the assay on SNB-75 CNS, -6.43% (active); in the assay on SNB-19 CNS, 30.3%; in the assay with U251 CNS, -54.2% (active); in the assay with PC-3 prostate, -62.3% (active). The growth in the assay with SK-MEL-5 melanoma was -96.7% (active); with UACC-62 melanoma it was -95.9% (active); in the assay on LOX IMVI melanoma, -91.4% (active); in the assay with SK-MEL-28 melanoma, -95.5% (active); in the assay with SK-MEL-2 melanoma it was -59.9% (active); in the assay on EKVX NSCLC, -76.7% (active). For the same molecule, the growth is -86.8% (active) in the assay on SN12C renal; -100% (active) in the assay on UO-31 renal; -100% (active) in the assay with ACHN renal; -93.5% (active) with CAKI-1 renal; 3.05% (active) in the assay with A498 renal; -6.94% (active) in the assay with CCRF-CEM leukemia. In addition, the growth in the assay on MOLT-4 leukemia is -6.95% (active).

On to `C[C@H]1[C@H](C)CC[C@]2(CO)CC[C@]3(C)C(=CC[C@@H]4[C@@]5(C)Cc6c([nH]c7ccccc67)C(C)(C)[C@@H]5CC[C@]43C)[C@H]12`, for which the growth in the assay with HCT-15 colon is 100%; in the assay on HT29 colon, 68.1%; with SNB-75 CNS, 87.6%; with SNB-19 CNS, 80.8%; in the assay on U251 CNS, 72.4%; in the assay on PC-3 prostate, 68.5%. In addition, the growth in the assay on SK-MEL-5 melanoma is 97.5%; in the assay with UACC-62 melanoma, 81.4%; in the assay with LOX IMVI melanoma, 79.1%; with SK-MEL-28 melanoma it was 79.6%; in the assay with SK-MEL-2 melanoma, 85.2%; in the assay on EKVX NSCLC, 75.5%. Further, the growth is 55.6% in the assay on SN12C renal; 74.3% in the assay on UO-31 renal; 86.3% with TK-10 renal; 73.2% with CAKI-1 renal; 67% in the assay on MOLT-4 leukemia.
